Data published in PubChem BioAssay (EPA / NIEHS).
Calls of active or inactive are those of the source. Rule for the calls: active = hit-call score of the fitted dose curve at least 0.9, where 1 is the maximum; inactive = score below 0.9.

Experiments:
[1] = read-out: Tumor necrosis factor receptor superfamily member 6 (Homo sapiens) (UniProt P25445); assay: LTEA_HepaRG_FAS: Life Technologies and Expression Analysis (LTEA) Assay for Fas cell surface death receptor (FAS) using HepaRG (AID 2283447); conditions: mRNA level, 48 h; actives raise or lower the signal
Procedure, shortened: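 Differentiated HepaRG cells in serum-free induction medium were exposed 48 h to 8 half-log concentrations up to 100 uM in 0.5% DMSO, in duplicate. FAS mRNA was measured by qRT-PCR normalised to ACTB, GAPDH and POLR2A; bidirectional fit versus DMSO.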

[2] = read-out: Fatty acid synthase (Homo sapiens) (UniProt P49327); assay: LTEA_HepaRG_FASN: Life Technologies and Expression Analysis (LTEA) Assay for Fatty Acid Synthase (FASN) using HepaRG (AID 2283448); conditions: mRNA level, 48 h; actives raise or lower the signal
Procedure, shortened: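 Differentiated human HepaRG cells were exposed for 48 h in serum-free induction medium to eight half-log concentrations up to 100 uM in 0.5% DMSO, in duplicate. FASN mRNA was quantified by TaqMan qRT-PCR, normalized to ACTB/GAPDH/POLR2A, and fitted bidirectionally against DMSO.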

[3] = read-out: Cyclin D2 (CCND2), CCND2 (gene 894); assay: LTEA_HepaRG_CCND2: Life Technologies and Expression Analysis (LTEA) Assay for Cyclin D2 (CCND2) using HepaRG (AID 2283449); conditions: mRNA level, 48 h; actives raise or lower the signal;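 note: CCND2 transcript measured by TaqMan qRT-PCR and normalised to three housekeeping genes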
Procedure, shortened: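 Chemicals in 0.5% DMSO, eight half-log concentrations from 100 uM top, were applied in duplicate for 48 h to human HepaRG cells in serum-free induction medium. CCND2 mRNA by TaqMan qRT-PCR, normalised to ACTB/GAPDH/POLR2A; bidirectional fit versus DMSO.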

[4] = read-out: Cyclin Dependent Kinase Inhibitor 1A (CDKN1A), CDKN1A (gene 1026); assay: LTEA_HepaRG_CDKN1A: Life Technologies and Expression Analysis (LTEA) Assay for Cyclin Dependent Kinase Inhibitor 1A (CDKN1A) using HepaRG (AID 2283450); conditions: mRNA level, 48 h; actives raise or lower the signal
Procedure, shortened: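 Gain or loss of CDKN1A transcript is scored by bidirectional fitting against 0.5% DMSO vehicle. Human HepaRG cultures receive chemicals for 48 h across an 8-point series peaking at 100 uM; expression comes from qRT-PCR.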

[5] = read-out: Cyclin D1 (CCND1), CCND1 (gene 595); assay: LTEA_HepaRG_CCND1: Life Technologies and Expression Analysis (LTEA) Assay for Cyclin D1 (CCND1) using HepaRG (AID 2283451); conditions: mRNA level, 48 h; actives raise or lower the signal;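 for AC50: TaqMan qRT-PCR transcript level normalised to ACTB GAPDH and POLR2A housekeeping genes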
Procedure, shortened: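 Expression change is measured by qRT-PCR in HepaRG cells after 48 h treatment across eight concentrations topping at 100 uM, with duplicate wells and DMSO (0.5%) serving as baseline for bidirectional fitting.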

[6] = read-out: catalase (CAT), CAT (gene 847); assay: LTEA_HepaRG_CAT: Life Technologies and Expression Analysis (LTEA) Assay for catalase (CAT) using HepaRG (AID 2283452); conditions: mRNA level, 48 h; actives raise or lower the signal;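 for AC50: TaqMan qRT-PCR signal normalized to ACTB GAPDH and POLR2A housekeeping genes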
Procedure, shortened: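 HepaRG cells in serum-free induction medium, 0.5% DMSO vehicle, exposed 48 h in duplicate over 8 half-log concentrations from 100 uM. CAT mRNA measured by qRT-PCR, normalized to ACTB, GAPDH, POLR2A; bidirectional fit versus DMSO.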

[7] = CEETOX_H295R_DOC: CeeTox H295R High-throughput Steroidogenesis Assay for DOC (AID 2283439); conditions: actives raise or lower the signal
Procedure, shortened: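 H295R adrenal cells prestimulated 48 h with 10 uM forskolin, then exposed 48 h to test chemical (0.1% DMSO final). Medium 11-deoxycorticosterone extracted with MTBE, quantified by HPLC-MS/MS; bidirectional fit versus DMSO baseline; MTT viability in same wells.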

[8] = CEETOX_H295R_PROG: CeeTox H295R High-throughput Steroidogenesis Assay for Progesterone (PROG) (AID 2283442); conditions: actives raise or lower the signal;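 for AC50: human H295R adrenal cells primed with 10 µM forskolin before dosing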
Procedure, shortened: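 Measured analyte is progesterone secreted by H295R cells at 48 h of chemical treatment, following 10 uM forskolin priming. Quantitation used HPLC-MS/MS against a 7-point standard curve; cytotoxicity was checked by MTT absorbance.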

[9] = CEETOX_H295R_ESTRADIOL: CeeTox H295R High-throughput Steroidogenesis Assay for Estradiol (AID 2283440); conditions: actives raise or lower the signal;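 note: estradiol secreted into medium quantified by LC-MS/MS after dansyl derivatisation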
Procedure, shortened: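 Readout is estradiol in conditioned medium, quantified by reverse-phase HPLC-MS/MS against a 7-point standard curve. Cells: H295R, forskolin-stimulated, then dosed 48 h in 0.1% DMSO; activity fitted in both directions relative to DMSO.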

[10] = CEETOX_H295R_ESTRONE: CeeTox H295R High-throughput Steroidogenesis Assay for Estrone (AID 2283441); conditions: actives raise or lower the signal;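 note: estrone secreted into medium measured by LC-MS/MS after dansyl derivatization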
Procedure, shortened: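 H295R cells; 48 h forskolin (10 uM) prestimulation; 48 h compound exposure, 0.1% DMSO final. Medium estrone: MTBE extraction, dansyl derivatization, HPLC-MS/MS. Bidirectional fit vs DMSO.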

Measured: AC50

Sequence of Fatty acid synthase (Homo sapiens) (P49327 whole entry, looked up): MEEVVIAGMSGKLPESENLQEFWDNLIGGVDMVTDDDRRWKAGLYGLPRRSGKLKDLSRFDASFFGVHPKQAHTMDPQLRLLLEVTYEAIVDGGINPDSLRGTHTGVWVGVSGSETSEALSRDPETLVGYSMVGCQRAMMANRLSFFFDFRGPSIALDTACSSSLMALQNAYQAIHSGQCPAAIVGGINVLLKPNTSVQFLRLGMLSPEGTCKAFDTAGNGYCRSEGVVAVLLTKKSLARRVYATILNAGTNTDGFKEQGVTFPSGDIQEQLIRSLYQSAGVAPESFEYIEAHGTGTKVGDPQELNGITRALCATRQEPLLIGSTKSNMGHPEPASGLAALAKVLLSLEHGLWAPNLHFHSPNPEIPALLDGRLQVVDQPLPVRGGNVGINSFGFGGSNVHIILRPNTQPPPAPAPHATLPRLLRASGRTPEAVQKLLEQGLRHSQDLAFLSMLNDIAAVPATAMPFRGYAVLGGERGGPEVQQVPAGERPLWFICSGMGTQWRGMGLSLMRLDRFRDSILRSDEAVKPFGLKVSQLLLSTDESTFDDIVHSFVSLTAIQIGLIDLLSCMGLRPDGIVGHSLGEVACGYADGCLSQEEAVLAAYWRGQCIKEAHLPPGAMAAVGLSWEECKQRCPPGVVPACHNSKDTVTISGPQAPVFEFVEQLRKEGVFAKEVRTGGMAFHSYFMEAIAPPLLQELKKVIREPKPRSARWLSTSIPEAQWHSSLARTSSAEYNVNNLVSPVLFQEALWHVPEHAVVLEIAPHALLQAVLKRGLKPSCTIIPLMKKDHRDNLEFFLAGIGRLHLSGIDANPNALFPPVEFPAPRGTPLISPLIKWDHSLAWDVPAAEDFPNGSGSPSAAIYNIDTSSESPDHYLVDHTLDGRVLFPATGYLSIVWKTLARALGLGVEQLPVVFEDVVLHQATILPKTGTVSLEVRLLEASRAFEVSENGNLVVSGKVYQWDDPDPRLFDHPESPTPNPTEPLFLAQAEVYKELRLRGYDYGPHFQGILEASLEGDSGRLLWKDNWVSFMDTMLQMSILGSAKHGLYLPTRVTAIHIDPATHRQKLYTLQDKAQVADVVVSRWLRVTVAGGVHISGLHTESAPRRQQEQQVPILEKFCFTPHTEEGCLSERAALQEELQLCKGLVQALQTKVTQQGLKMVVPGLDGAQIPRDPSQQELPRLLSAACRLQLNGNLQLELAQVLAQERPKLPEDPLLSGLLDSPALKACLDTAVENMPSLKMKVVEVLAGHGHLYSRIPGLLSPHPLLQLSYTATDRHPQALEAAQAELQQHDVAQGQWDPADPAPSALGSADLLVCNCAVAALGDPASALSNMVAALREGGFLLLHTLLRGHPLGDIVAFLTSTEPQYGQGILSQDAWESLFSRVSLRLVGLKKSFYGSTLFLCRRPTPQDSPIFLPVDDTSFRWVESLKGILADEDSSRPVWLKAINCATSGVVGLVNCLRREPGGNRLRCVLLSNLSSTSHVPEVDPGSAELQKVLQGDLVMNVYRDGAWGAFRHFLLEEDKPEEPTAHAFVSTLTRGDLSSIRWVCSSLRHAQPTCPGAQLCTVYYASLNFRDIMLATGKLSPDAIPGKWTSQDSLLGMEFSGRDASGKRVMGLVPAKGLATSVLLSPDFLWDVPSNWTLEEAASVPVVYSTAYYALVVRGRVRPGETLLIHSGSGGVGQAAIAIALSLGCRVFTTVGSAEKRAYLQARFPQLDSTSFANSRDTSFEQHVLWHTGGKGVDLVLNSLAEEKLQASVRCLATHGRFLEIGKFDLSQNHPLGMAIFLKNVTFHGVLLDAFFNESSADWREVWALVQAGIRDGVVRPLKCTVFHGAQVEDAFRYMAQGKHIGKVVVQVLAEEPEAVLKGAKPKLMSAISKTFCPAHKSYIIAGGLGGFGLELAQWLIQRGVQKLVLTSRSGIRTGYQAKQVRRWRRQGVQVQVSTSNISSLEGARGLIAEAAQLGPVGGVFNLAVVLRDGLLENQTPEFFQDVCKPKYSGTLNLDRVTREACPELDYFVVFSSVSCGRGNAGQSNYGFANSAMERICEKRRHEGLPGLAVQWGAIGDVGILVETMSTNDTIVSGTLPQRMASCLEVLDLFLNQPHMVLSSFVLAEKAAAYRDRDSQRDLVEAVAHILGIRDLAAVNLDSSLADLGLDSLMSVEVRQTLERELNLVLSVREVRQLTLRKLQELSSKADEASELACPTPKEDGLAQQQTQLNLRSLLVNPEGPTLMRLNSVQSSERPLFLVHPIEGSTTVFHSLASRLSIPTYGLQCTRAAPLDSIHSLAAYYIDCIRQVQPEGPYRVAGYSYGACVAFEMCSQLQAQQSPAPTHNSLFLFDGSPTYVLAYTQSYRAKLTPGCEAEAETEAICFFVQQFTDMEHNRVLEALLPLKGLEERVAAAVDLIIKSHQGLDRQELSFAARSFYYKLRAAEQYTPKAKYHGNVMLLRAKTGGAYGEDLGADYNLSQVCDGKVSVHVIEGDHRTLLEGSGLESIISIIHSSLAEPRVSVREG

CC(C)c1cccc(C(C)C)c1
inactive: [1] | [2] | [3] | [4] | [5] | [6]

O=C(O)CN(CC(=O)O)CC(=O)O
inactive: [7] | [8] | [1] | [2] | [3] | [4] | [5] | [6]

Nc1nc(Cl)nc2c1ncn2[C@H]1C[C@H](O)[C@@H](CO)O1
active: [7] 0.201 µM | [8] 0.128 µM | [1] 0.209 µM | [2] 1.59 µM | [4] 0.168 µM | [5] 3.49 µM | [6] 0.887 µM
inactive: [3]

CC1(C)C(=O)NC(=O)N1CO
inactive: [1] | [2] | [3] | [4] | [5] | [6]

C=CCCCCCCCCCCCC
inactive: [1] | [2] | [3] | [4] | [5] | [6]

CC(C)(O)c1ccc(CNC(=O)c2cccnc2Oc2ccc(F)cc2)cc1
inactive: [7] | [8] | [1] | [2] | [3] | [4] | [5] | [6]

O=C1OC(c2ccc(O)cc2)(c2ccc(O)cc2)c2ccccc21
active: [8] 2.39 µM | [2] 89.6 µM | [5] 78.7 µM | [6] 69.2 µM
inactive: [1] | [3] | [4]

CN(C)C(=O)NC1(c2ccccc2)CCN(CCC[C@]2(c3ccc(Cl)c(Cl)c3)CCCN(C(=O)c3ccccc3)C2)CC1
inactive: [7] | [9] | [10] | [8] | [1] | [3]
active: [2] 16.5 µM | [4] 18.4 µM | [5] 22.7 µM | [6] 18.8 µM

O=C1NC(=O)C(c2ccccc2)(c2ccccc2)N1
inactive: [7] | [8] | [1] | [2] | [3] | [4] | [5] | [6]

Cc1c(C)c2c(c(C)c1O)CCC(C)(COc1ccc(CC3SC(=O)NC3=O)cc1)O2 (stereo not given)
active: [6] 50 µM
inactive: [9] | [10] | [8] | [1] | [2] | [4] | [5]

Cc1occc(=O)c1O
inactive: [1] | [2] | [3] | [4] | [5] | [6]

CC(=O)O[C@]1(C(C)=O)CC[C@H]2[C@@H]3C=C(Cl)C4=CC(=O)[C@@H]5C[C@@H]5[C@]4(C)[C@H]3CC[C@@]21C
inactive: [8] | [1] | [4] | [5]
active: [2] 50 µM | [3] 7.8 nM | [6] 50 µM

CCCCCCCCCC[N+](C)(C)[O-]
active: [8] 3.86 µM
inactive: [7] | [9] | [10] | [1] | [2] | [3] | [4] | [5] | [6]

CC1=C(C)S(=O)(=O)CCS1(=O)=O
active: [8] 1.03 µM | [1] 76.8 µM | [2] 81.6 µM | [4] 85.4 µM
inactive: [7] | [9] | [10] | [3] | [5] | [6]

CCC(C)N(C)C(=O)c1cc2ccccc2c(-c2ccccc2Cl)n1 (stereo not given)
active: [8] 3.89 µM
inactive: [9] | [10] | [1] | [2] | [3] | [4] | [5] | [6]

S=c1[nH]c2ccccc2s1
inactive: [7] | [8] | [1] | [2] | [3] | [4] | [5] | [6]

CC(=O)S[C@H](C(=O)N[C@H]1Cc2ccccc2[C@H]2CCC[C@@H](C(=O)O)N2C1=O)C(C)C
inactive: [1] | [2] | [3] | [4] | [5] | [6]

CCCCc1nc2cccnc2n1Cc1ccc(-c2ccccc2-c2nnn[nH]2)cc1
active: [7] 10.1 µM | [8] 9.12 µM | [2] 50 µM
inactive: [9] | [10] | [1] | [3] | [4] | [5]
